We go through 40 compounds from PubChem BioAssay (Tox21).

“And” between values parts separate entries of the source, which are not always exact repeats. Equal entries are not always repeated. Records with an inconclusive call do not appear. A call without a number means that no potency is given here. The source holds several records for some structures; these can differ, active in one and inactive in another. The source made the active and inactive calls. The call rests on the fitted dose curve; in most records, active means well fitted curve in the direction sought with a large enough effect in the repeat runs; inconclusive means weak or mixed curves; inactive means no such curve, though single readings can be large; an effect the other way counts as inactive or inconclusive. Non-standard residues stand in square brackets, D forms with d. Residues, ends and D or L forms follow the SMILES beside them. Orn = NCCC[C@H](N)C(=O)O
Further: nearly all actives have a fitted effect of over 40% in size.
Potency means the concentration at half of the fitted maximal effect.

The target in one experiment is Nuclear receptor subfamily 1 group I member 2 (Homo sapiens) (UniProt O75469). Put plainly: CYP3A4 induction through human pregnane X receptor (PXR) by small molecules, qHTS assay (AID 1346984). Conditions: DPX-2 HepG2 PXR, CYP3A4-luciferin luminescence, 24 h; series mostly up to 46.1 µM. In short, it runs like this: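 DPX-2 reporter cells; 24h cpd, 37C; Luciferin-IPA 3uM final x3h; One-Glo 30 min RT; lumi read.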
A general note: Quantitative high-throughput screening tests each substance at several concentrations.
Consider `C=C1[C@H](CO)[C@@H](O)C[C@@H]1n1cnc2c(=O)[nH]c(N)nc21`, for which the Potency entry is “inactive”. For `CC(C)=CCC/C(C)=C/CC/C(C)=C/CC/C=C(\C)CC/C=C(\C)CCC=C(C)C`, the Potency result was “inactive”.

Consider `CCN(CC)CC#CCOC(=O)C(O)(c1ccccc1)C1CCCCC1` (stereo unspecified), for which the Potency is 8.91 µM (active).

Turning to `CC(C)c1ncc([N+](=O)[O-])n1C`, the Potency entry was “inactive”. The same measure, in the same setting: the value for `N[C@H](C(=O)O)[C@@H]1CC(Cl)=NO1` was “inactive”. In the case of `O=c1[nH]c(=O)n([C@H]2C[C@H](O)[C@@H](CO)O2)cc1/C=C/Br`, the Potency result is “inactive”. On the same count and under the same terms, the value for `C=C1C(=C/C=C2\CCC[C@]3(C)[C@@H]([C@H](C)CCCC(C)C)CC[C@@H]23)C[C@@H](O)C[C@@H]1O` was “inactive”; that for `COc1cc2c(cc1OC)[C@@H](Cc1cc(OC)c(OC)c(OC)c1)[N+](C)(CCCOC(=O)CC/C=C/CCC(=O)OCCC[N+]1(C)CCc3cc(OC)c(OC)cc3[C@H]1Cc1cc(OC)c(OC)c(OC)c1)CC2` (stereo partly specified) was “inactive”; that for `CC(C)CCC[C@@H](C)[C@H]1CC[C@H]2[C@@H]3CC=C4C[C@@H](O)CC[C@]4(C)[C@H]3CC[C@]12C` was “inactive”.

On to `CN[C@@H]1[C@@H](O[C@H]2O[C@H](CO)[C@@H](N)[C@H](O)[C@H]2O)O[C@H]2C[C@@H](N)[C@@H](O[C@H]3[C@H](O)[C@@H](O)[C@H](N)C[C@@H]3N)O[C@@H]2[C@@H]1O`, for which the Potency result was “inactive”. Take `CC(C)C[C@@H]1NC(=O)[C@H](CCCN)NC(=O)[C@H](C(C)C)NC(=O)[C@@H]2CCCN2C(=O)[C@@H](Cc2ccccc2)NC(=O)[C@H](CC(C)C)NC(=O)[C@H](CCCN)NC(=O)[C@H](C(C)C)NC(=O)[C@@H]2CCCN2C(=O)[C@@H](Cc2ccccc2)NC1=O` (cyclo(V[Orn]L[dF]PV[Orn]L[dF]P)): the Potency result is “inactive”. Same read-out and setting: the value for `CC[C@H]1OC(=O)C[C@@H](O)[C@H](C)[C@@H](O[C@@H]2O[C@H](C)[C@@H](O)[C@H](N(C)C)[C@H]2O)[C@@H](CCN2C[C@H](C)C[C@H](C)C2)C[C@@H](C)C(=O)/C=C/C(C)=C/[C@@H]1CO[C@@H]1O[C@H](C)[C@@H](O)[C@@H](OC)[C@H]1OC` was “inactive”; that for `NC[C@@H]1CC[C@@H](N)[C@@H](O[C@H]2[C@H](O)[C@@H](O[C@H]3O[C@H](CO)[C@@H](O)[C@H](N)[C@H]3O)[C@H](N)C[C@@H]2N)O1` was “inactive”; that for `CCOc1ccc(NC(=S)Nc2ccc(OCC)cc2)cc1` was “inactive”. For `C[C@]12O[C@H](C[C@]1(O)CO)n1c3ccccc3c3c4c(c5c6ccccc6n2c5c31)CNC4=O`, the Potency entry was “inactive”. As for `CC/C=C\C/C=C\C/C=C\C/C=C\C/C=C\CCCC(=O)O`, the Potency result is “inactive”. As to `CC[C@H]1OC(=O)[C@H](C)C(=O)[C@H](C)[C@@H](O[C@@H]2O[C@H](C)C[C@H](N(C)C)[C@H]2O)[C@](C)(OC)C[C@@H](C)C(=O)[C@H](C)[C@H]2N(CCCCn3cnc(-c4cccnc4)c3)C(=O)O[C@]12C`, the Potency result was “inactive and 501 nM (active)”. As for `NC(=O)c1cc[n+](CC2=C(C(=O)O)N3C(=O)[C@@H](NC(=O)C(c4ccccc4)S(=O)(=O)[O-])[C@H]3SC2)cc1` (stereo partly specified), the Potency entry is “inactive”. On to `CC(C)OC(=O)Nc1ccc2nc(-c3cscn3)[nH]c2c1`, for which the Potency result is “inactive”.

As for `N[C@@H](Cc1cnc[nH]1)C(=O)O`, the Potency result was “inactive”. Still for that read-out and setting: the value for `C[C@@H]1O[C@@H](OC[C@H]2O[C@@H](Oc3c(-c4ccc(OCCO)c(OCCO)c4)oc4cc(OCCO)cc(O)c4c3=O)[C@H](O)[C@@H](O)[C@@H]2O)[C@H](O)[C@H](O)[C@H]1O` was “inactive”; that for `CCCCCCOC(=O)c1cccnc1` was “inactive”.

In the case of `CC(C)[C@H](NC(=O)[C@H](CC(=O)O)NC(=O)[C@H](CCCCN)NC(=O)[C@@H](N)CCCN=C(N)N)C(=O)N[C@@H](Cc1ccc(O)cc1)C(=O)O` (H-RKDVY-OH), the Potency result is “inactive”. For the compound `N=C(N)n1cccn1`, the Potency result was “inactive”.

As to `Nc1nc(/C(=C/CC(=O)O)C(=O)N[C@@H]2C(=O)N3C(C(=O)O)=CCS[C@H]23)cs1`, the Potency result was “inactive”. `CC1=C(/C=C/C(C)=C/C=C/C(C)=C/C=C/C=C(C)/C=C/C=C(C)/C=C/C2=C(C)CCCC2(C)C)C(C)(C)CCC1`: the Potency entry was “inactive”. `CC(=O)OCC(=O)[C@@]1(O)CC[C@H]2[C@@H]3C[C@H](C)C4=CC(=O)C=C[C@]4(C)[C@H]3[C@@H](O)C[C@@]21C`: the Potency entry was “inactive”.

For the next experiment the target is unchanged. Put plainly: Human pregnane X receptor (PXR) activation by small molecules, qHTS assay (AID 1346985). Particulars: DPX-2 HepG2 CYP3A4-luciferase, 24 h; series mostly up to 38.3 µM. In short, it runs like this: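 DPX-2 cells (HepG2 co-transfected with a PXR response element and a CYP3A4-promoter luciferase construct) were seeded at 2,000 per well, rested 5 hr at 37C, then exposed to DMSO-dissolved compounds for 24 hr. Activation was read as luciferase luminescence.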
`C[N+]1(CCCCC[N+]2(C)CCCC2)CCCC1`: the Potency result is “inactive”. As to `CCC1OC(=O)C[C@@H](O)[C@H](C)[C@@H](O[C@@H]2O[C@H](C)C[C@H](N(C)C)[C@H]2O)[C@@H](CC=O)C[C@@H](C)C(=O)/C=C/[C@]2(C)OC2C1C` (stereo partly specified), the Potency entry was “inactive”. In the case of `CCCCCCCCCCCCCC(=O)OCC(COP(=O)([O-])OCC[N+](C)(C)C)OC(=O)CCCCCCCCCCCCC` (stereo unspecified), the Potency result was “inactive”.

On to `CC(=NCc1ccccc1)c1ccccc1O`, for which the Potency entry was “inactive”. `CCC(=O)OC(OP(=O)(CCCCc1ccccc1)CC(=O)N1C[C@H](C2CCCCC2)C[C@H]1C(=O)O)C(C)C` (stereo partly specified): the Potency entry was “inactive”. The same measure, in the same setting: the entry for `CC12CCC(C[N+](C)(CCC[N+](C)(C)C)C1)C2(C)C` (stereo unspecified) is “inactive”; for `NC(=O)CC[C@@H]1NC(=O)[C@H](Cc2ccccc2)NC(=O)[C@H](Cc2ccc(O)cc2)NC(=O)[C@@H](N)CSSC[C@@H](C(=O)N2CCC[C@H]2C(=O)N[C@@H](CCCN=C(N)N)C(=O)NCC(N)=O)NC(=O)[C@H](CC(N)=O)NC1=O` it is “inactive”; for `O=C(O)Cc1nn(Cc2ccc(Br)cc2F)c(=O)c2ccccc12` it is “inactive”. Turning to `NCCO/C=C/[C@H](N)C(=O)O`, the Potency entry was “inactive”.

As to `CC/C(=C(/CC)c1ccc(OP(=O)(O)O)cc1)c1ccc(OP(=O)(O)O)cc1`, the Potency entry was “inactive”. On to `CO/N=C(\C(=O)N[C@@H]1C(=O)N2C(C(=O)O)=C(COC(C)=O)CS[C@H]12)c1csc(N)n1` (stereo in doubt), for which the Potency result was “inactive”. With `C=CCN1C(=O)C(CC(C)C)NC1=S` (stereo unspecified), the Potency result is “inactive”. As for `CN[C@H](CC(C)C)C(=O)N[C@H]1C(=O)N[C@@H](CC(N)=O)C(=O)N[C@H]2C(=O)N[C@H]3C(=O)N[C@H](C(=O)N[C@@H](C(=O)O)c4cc(O)cc(O)c4-c4cc3ccc4O)[C@H](O)c3ccc(c(Cl)c3)Oc3cc2cc(c3O[C@@H]2O[C@H](CO)[C@@H](O)[C@H](O)[C@H]2O[C@H]2C[C@](C)(N)C(O)[C@H](C)O2)Oc2ccc(cc2Cl)[C@H]1O` (stereo partly specified), the Potency entry was “inactive”. On to `C=C1[C@H](CO)[C@@H](O)C[C@@H]1n1cnc2c(=O)[nH]c(N)nc21`, for which the Potency result was “inactive”. For the compound `CC(C)=CCC/C(C)=C/CC/C(C)=C/CC/C=C(\C)CC/C=C(\C)CCC=C(C)C`, the Potency result was “inactive”. `CCN(CC)CC#CCOC(=O)C(O)(c1ccccc1)C1CCCCC1` (stereo unspecified): the Potency is 17.8 µM (active).

Turning to `CC(C)c1ncc([N+](=O)[O-])n1C`, the Potency result was “inactive”. `N[C@H](C(=O)O)[C@@H]1CC(Cl)=NO1`: the Potency entry was “inactive”. Turning to `O=c1[nH]c(=O)n([C@H]2C[C@H](O)[C@@H](CO)O2)cc1/C=C/Br`, the Potency entry was “inactive”.

As for `C=C1C(=C/C=C2\CCC[C@]3(C)[C@@H]([C@H](C)CCCC(C)C)CC[C@@H]23)C[C@@H](O)C[C@@H]1O`, the Potency result was “inactive”.

For `COc1cc2c(cc1OC)[C@@H](Cc1cc(OC)c(OC)c(OC)c1)[N+](C)(CCCOC(=O)CC/C=C/CCC(=O)OCCC[N+]1(C)CCc3cc(OC)c(OC)cc3[C@H]1Cc1cc(OC)c(OC)c(OC)c1)CC2` (stereo partly specified), the Potency result is “inactive”.

Consider `CC(C)CCC[C@@H](C)[C@H]1CC[C@H]2[C@@H]3CC=C4C[C@@H](O)CC[C@]4(C)[C@H]3CC[C@]12C`, for which the Potency result is “inactive”. The same measure, in the same setting: the value for `CN[C@@H]1[C@@H](O[C@H]2O[C@H](CO)[C@@H](N)[C@H](O)[C@H]2O)O[C@H]2C[C@@H](N)[C@@H](O[C@H]3[C@H](O)[C@@H](O)[C@H](N)C[C@@H]3N)O[C@@H]2[C@@H]1O` was “inactive”. As to `CC(C)C[C@@H]1NC(=O)[C@H](CCCN)NC(=O)[C@H](C(C)C)NC(=O)[C@@H]2CCCN2C(=O)[C@@H](Cc2ccccc2)NC(=O)[C@H](CC(C)C)NC(=O)[C@H](CCCN)NC(=O)[C@H](C(C)C)NC(=O)[C@@H]2CCCN2C(=O)[C@@H](Cc2ccccc2)NC1=O` (cyclo(V[Orn]L[dF]PV[Orn]L[dF]P)), the Potency entry is “inactive”. The same measure, in the same setting: the entry for `CC[C@H]1OC(=O)C[C@@H](O)[C@H](C)[C@@H](O[C@@H]2O[C@H](C)[C@@H](O)[C@H](N(C)C)[C@H]2O)[C@@H](CCN2C[C@H](C)C[C@H](C)C2)C[C@@H](C)C(=O)/C=C/C(C)=C/[C@@H]1CO[C@@H]1O[C@H](C)[C@@H](O)[C@@H](OC)[C@H]1OC` is “inactive”; for `NC[C@@H]1CC[C@@H](N)[C@@H](O[C@H]2[C@H](O)[C@@H](O[C@H]3O[C@H](CO)[C@@H](O)[C@H](N)[C@H]3O)[C@H](N)C[C@@H]2N)O1` it is “inactive”; for `CCOc1ccc(NC(=S)Nc2ccc(OCC)cc2)cc1` it is “inactive”. On to `C[C@]12O[C@H](C[C@]1(O)CO)n1c3ccccc3c3c4c(c5c6ccccc6n2c5c31)CNC4=O`, for which the Potency entry was “inactive”. Same read-out and setting: the value for `CC/C=C\C/C=C\C/C=C\C/C=C\C/C=C\CCCC(=O)O` was “inactive”; that for `CC[C@H]1OC(=O)[C@H](C)C(=O)[C@H](C)[C@@H](O[C@@H]2O[C@H](C)C[C@H](N(C)C)[C@H]2O)[C@](C)(OC)C[C@@H](C)C(=O)[C@H](C)[C@H]2N(CCCCn3cnc(-c4cccnc4)c3)C(=O)O[C@]12C` was “inactive and 794 nM (active)”; that for `NC(=O)c1cc[n+](CC2=C(C(=O)O)N3C(=O)[C@@H](NC(=O)C(c4ccccc4)S(=O)(=O)[O-])[C@H]3SC2)cc1` (stereo partly specified) was “inactive”.

In the case of `CC(C)OC(=O)Nc1ccc2nc(-c3cscn3)[nH]c2c1`, the Potency is 5.01 µM (active).

Regarding `N[C@@H](Cc1cnc[nH]1)C(=O)O`, the Potency result was “inactive”. On the same count and under the same terms, the value for `C[C@@H]1O[C@@H](OC[C@H]2O[C@@H](Oc3c(-c4ccc(OCCO)c(OCCO)c4)oc4cc(OCCO)cc(O)c4c3=O)[C@H](O)[C@@H](O)[C@@H]2O)[C@H](O)[C@H](O)[C@H]1O` was “inactive”.
